Only some compounds are listed: those with a hit (about 1.6% of all), similar ones and a draw of the others.
V-ATPase pHluor – regulators of yeast V-ATPase proton transport; S. cerevisiae, pHLuorin cytosolic pH fluorescence; response, % at 10 µM; hit rate 0.37% among 350,000; in the data active means response mostly above about 7.3%, no sharp cut-off; inactive means mostly below about 5.4%; further: actives read high
NSD2 HMT inh – blocks human histone methyltransferase NSD2; O96028; hit rate 0.54% among 310,000; inhibition, % at 12.5 µM; NSD2 peptide methylation, AlphaScreen, 120 min; in the data active means inhibition above about 50%
Efflux pump mplx – blocks antifungal efflux pumps in multiplex yeast assay; S. cerevisiae Candida pump triplex, Nile Red efflux; inhibition, % at 10 µM; hit rate 0.44% among 330,000; AID 485275;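 active means plate passing quality check with inhibition over a set limit, or well fluorescence over plate mean plus 4 SD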;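 further: Nile Red retained in pooled yeast measured as flow cytometry median fluorescence; 0% = buffer negative control and 100% = Enniatin B positive control; higher means more Nile Red kept so more efflux inhibition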
NPR1 activator – GC-A (human) enzyme activation | P16066 | HEK293 GC-A cells, cGMP TR-FRET, EC30 ANP; 0% at EC30 ANP, 100% saturating ANP | activation, % at 10 µM | hit rate 0.14% among 370,000; in the data active means activation above about 40%
Target sequence (P16066 whole entry, looked up): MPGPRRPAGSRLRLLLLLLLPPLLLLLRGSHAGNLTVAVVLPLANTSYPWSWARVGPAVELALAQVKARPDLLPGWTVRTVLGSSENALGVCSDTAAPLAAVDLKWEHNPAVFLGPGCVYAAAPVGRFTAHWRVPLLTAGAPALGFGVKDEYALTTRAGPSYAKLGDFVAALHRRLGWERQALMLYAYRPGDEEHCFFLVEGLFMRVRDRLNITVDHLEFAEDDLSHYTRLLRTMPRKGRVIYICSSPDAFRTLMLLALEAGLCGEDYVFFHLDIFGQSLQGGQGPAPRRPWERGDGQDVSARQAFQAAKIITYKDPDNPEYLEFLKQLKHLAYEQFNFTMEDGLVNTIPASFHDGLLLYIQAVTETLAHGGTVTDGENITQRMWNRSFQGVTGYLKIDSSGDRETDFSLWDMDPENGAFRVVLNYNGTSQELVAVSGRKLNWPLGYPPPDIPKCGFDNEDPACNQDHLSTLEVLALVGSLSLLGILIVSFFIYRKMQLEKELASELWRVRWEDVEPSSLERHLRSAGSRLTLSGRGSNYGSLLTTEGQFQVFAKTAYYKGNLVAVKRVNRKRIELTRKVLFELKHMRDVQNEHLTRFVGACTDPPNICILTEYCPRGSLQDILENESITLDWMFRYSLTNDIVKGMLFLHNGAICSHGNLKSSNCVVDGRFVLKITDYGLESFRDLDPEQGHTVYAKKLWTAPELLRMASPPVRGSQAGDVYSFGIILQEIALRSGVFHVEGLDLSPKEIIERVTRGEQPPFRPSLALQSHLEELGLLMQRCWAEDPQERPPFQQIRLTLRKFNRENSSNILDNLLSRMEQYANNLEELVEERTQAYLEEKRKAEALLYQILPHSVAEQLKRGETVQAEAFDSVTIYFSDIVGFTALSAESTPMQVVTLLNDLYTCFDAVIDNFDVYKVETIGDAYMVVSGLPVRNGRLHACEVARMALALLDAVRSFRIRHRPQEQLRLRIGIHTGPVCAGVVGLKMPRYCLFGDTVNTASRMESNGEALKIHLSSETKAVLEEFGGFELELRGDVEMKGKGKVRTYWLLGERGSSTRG
NPR2 activator – GC-B (human) receptor activation; AID 1920062; HEK293-GC-B cells, CNP EC30, cGMP TR-FRET; 0% at EC30 CNP, 100% saturating CNP; hit rate 0.11% among 370,000; activation, % at 10 µM;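 active means activation at 10 µM reaching about 35% in either raw or pattern-adjusted values, limit read from the data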
Rce1 inh – inhibitors of yeast Ras-converting enzyme. Q03530. yeast membranes, quenched prenylated peptide cleavage fluorescence. calls only. hit rate 0.27% among 290,000. AID 2563;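 active means fall in fluorescence gain of 50% or more versus controls, with final raw signal at or below 3038400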;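 further: plate controls were neutral control wells for no effect and wells lacking membranes for full effect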
* marks the source's active call; other numbers are inactive results; i = inactive; x = no result given; + = active, no number.

SMILES | V-ATPase pHluor | NSD2 HMT inh | Efflux pump mplx | NPR1 activator | NPR2 activator | Rce1 inh
O=C(CCc1nc(-c2ccccc2F)no1)NCCc1ccccc1F | x | -2 | x | -2 | -10 | x
CCN1CCN(CC(O)COc2ccc3c(C)cc(=O)oc3c2)CC1 (stereo not given) | 2 | 20 | 0 | 3 | -3 | +
CCOC(=O)CC[C@@H]1CC[C@]2(CCCN(S(=O)(=O)C3CCCCC3)C2)O1 | x | x | x | -1 | -1 | x
COc1ccc(NC(=O)c2cc(-c3cc(Cl)ccc3C)n[nH]2)cc1OC | x | -2 | x | -1 | 2 | x
Cc1ccccc1NS(=O)(=O)c1ccc(C(=O)NCC(c2ccco2)N(C)C)cc1 (stereo not given) | 1 | -3 | 0 | -3 | -4 | i
CCOC(=O)C[n+]1ccc2c([nH]c3ccccc32)c1C | 3 | 14 | 0 | 7 | 3 | +
O=C(CSCc1ccc(F)cc1)N1CCN(c2ccc(F)cc2)CC1 | 3 | 8 | 0 | -5 | -1 | i
N#CC1=C(N)Oc2cc(N)ccc2C1c1cccc(Br)c1 (stereo not given) | -7 | 1 | 0 | 46* | 6 | i
C[n+]1c2n(c3ccccc31)N=C(c1cc(C(C)(C)C)c(O)c(C(C)(C)C)c1)CS2 | 1 | -2 | 0 | -9 | -3 | +
Cn1c(O)c(N=NC(=N)N)c2ccccc21 | 3 | -3 | 0 | -2 | 0 | i
Cc1ccc(CN2CCNC(=O)C2CC(=O)NC2CCCCCC2)o1 (stereo not given) | -1 | 2 | 0 | -2 | 1 | +
O=S(=O)(c1cccs1)N1CN(Cc2ccco2)c2nc3ccccc3nc21 | 1 | 0 | 0.7* | 5 | 2 | i
CCCCc1cc(=O)oc2cc(OCc3nn[nH]n3)ccc12 | 18* | -1 | 0 | -6 | 5 | i
Cc1ccc(N2C(=O)c3cccc([N+](=O)[O-])c3C2=O)cc1C | -2 | 44 | 0 | 72* | 34 | i
Cc1ccc(Cn2cc(CN(C3CC3)S(=O)(=O)c3ccccc3Br)nn2)cc1 | x | x | x | 1 | 0 | x
OCCCNC(=S)Nc1ccc2nccnc2c1 | 1 | 33 | 0 | 2 | 1 | i
COc1ccc(C2C3=C(CC(C)(C)CC3=O)Nc3n[nH]c(C)c32)cc1 (stereo not given) | 3 | -3 | 0 | -3 | -4 | +
Cc1ccc(NC(=O)CSc2nnc(-c3cccnc3)n2Cc2ccco2)cc1C | x | 1 | x | -7 | -9 | x
COc1ccc(Cl)cc1-c1cc(C(=O)NCc2ccc(F)cc2)[nH]n1 | x | -3 | x | 43* | 21 | x
CCOC(=O)C(C(=O)OCC)C(C(=O)OCC)N1CCOCC1 (stereo not given) | 12* | 0 | 0 | -8 | -10 | i
CC(=O)Nc1ccc(C2=NNC(=Nc3cccc(S(=O)(=O)N(C)C)c3)SC2)cc1 | 7.9* | x | 0 | x | x | x
O=C(COc1ccc(-c2nnco2)cc1)N1CCOCC1 | 15* | 1 | 0 | -2 | -4 | x
CCN1/C(=C\c2ccc3cc(C)ccc3[n+]2CC)Sc2cc(C)c(C)cc21 | 3 | 54* | x | -9 | 2 | i
CC(=O)NCCNc1nc2c(-c3cccc(C(F)(F)F)c3)nnn2c2ccccc12 | 0 | -5 | 0 | 8 | 5 | i
CCOC(=O)C1=C(COC(=O)c2c(OC)cccc2OC)NC(=O)NC1C (stereo not given) | -1 | -1 | 0 | -2 | 3 | i
SMILES | V-ATPase pHluor | NSD2 HMT inh | Efflux pump mplx | NPR1 activator | NPR2 activator | Rce1 inh
CC(Oc1ccc2c3c(c(=O)oc2c1)CCCC3)C(=O)NC1CC(C)(C)NC(C)(C)C1 (stereo not given) | 2 | 2 | 0 | 3 | -7 | +
N#CC1=C(N)Oc2cc(O)ccc2C1c1ccccc1 (stereo not given) | 1 | 0 | 0 | 57* | 0 | i
C#Cc1cccc(Nc2nc(NCCOC)nc3ccsc23)c1 | x | 6 | x | 35 | 37* | x
CC(=O)c1sc(NC(=O)CS(=O)(=O)c2ccccc2)nc1-c1ccccc1 | 18* | 1 | 0 | -3 | -14 | i
CC/C(O)=C(/C#N)c1nnc2n1CCCCC2 | 5 | -1 | 0 | 2 | 3 | x
CC[C@H]1OC(=O)[C@H](C)[C@@H](O[C@H]2C[C@@](C)(OC)[C@@H](O)[C@H](C)O2)C(C)[C@@H](O[C@@H]2O[C@H](C)C[C@H](N(C)C)[C@H]2O)[C@](C)(O)C[C@@H](C)CN(C)[C@H](C)[C@@H](O)[C@]1(C)O (stereo not given in full) | x | x | x | 4 | -6 | x
CCOC(=O)[C@@]12CCCC3=C1N(CCC3)C(=O)[C@H]2CC(=O)NCc1ccc(C)o1 | x | x | x | 0 | -1 | x
CCOC(=O)C1=C(COC(=O)Cc2c(F)cccc2Cl)NC(=O)NC1C (stereo not given) | 0 | 1 | 0 | 29 | 36* | x
O=c1c2ccc(F)cc2nc2sc(Nc3ccc4c(c3)CCC4)nn12 | x | x | x | 4 | -7 | x
C[C@H](NS(=O)(=O)OCC(Cl)(Cl)Cl)C1CC1c1ccccc1 (stereo not given in full) | 4 | x | 0 | 0 | -1 | i
C=CCN1C(=O)[C@@H](CC(=O)NCc2cccc(C(F)(F)F)c2)[C@]2(C(=O)OC)CCCCC=C12 | x | x | x | 4 | 3 | x
COc1ccc(NC(=O)CSc2nc3nc(-c4cccs4)cc(C(F)(F)F)c3c(=O)[nH]2)c(OC)c1 | -1 | 10 | 0 | -3 | -1 | i
O=[N+]([O-])c1ccc(S(=O)Cc2ccccc2)c([N+](=O)[O-])c1 (stereo not given) | 22* | 4 | x | 21 | 19 | x
CCOC(=O)C1Nc2ccc(C(=O)O)cc2C2C=CCC12 (stereo not given) | -1 | 100* | 0 | 2 | 3 | i
O=S(=O)(Cc1ccccc1)N1CCc2ccccc21 | x | x | 2.7* | x | x | i
O=S(=O)(c1ccc2c(c1)OCCO2)N1CCN(Cc2ccc3c(c2)OCO3)CC1 | 3 | 2 | 0 | 0 | 0 | i
CCn1cc(/C=C(\NC(=O)c2ccccc2F)C(=O)N2CCOCC2)c2ccccc21 | -1 | -1 | 0 | x | x | +
CCC[C@H]1[C@@H](NC(=O)c2cccc(C(F)(F)F)c2)CC[C@@]23CCCN2C(=O)CCC[C@@H]13 | x | -2 | x | -17 | -20 | x
Cc1cccc(-c2cccc3c4c([nH]c23)[C@@H]2C[C@H](N(C)C(=O)Nc3ccccc3)[C@H]([C@H](C)O)C(=O)N2CC4)c1 | x | x | x | -5 | -5 | x
CN(C)c1ccc(CNCCC(Cc2ccccc2)c2ccco2)cc1 (stereo not given) | -1 | 57* | 0 | -16 | -2 | i
N#Cc1ccc(CSc2nc3sc4c(c3c(=O)n2-c2ccc(Br)cc2)CCCC4)cc1 | x | 3 | x | 2 | 7 | x
NS(=O)(=O)c1ccc(N/N=C/c2ccc(O)cc2O)c([N+](=O)[O-])c1 | -3 | 18 | 0 | -1 | -5 | i
C=CCNC(=O)N1CCN(Cc2nc3ccccc3c(=O)[nH]2)CC1 | x | -3 | x | -3 | -2 | x
C[C@H](CO)N1C[C@H](C)[C@@H](CN(C)C(=O)Nc2ccc(C(F)(F)F)cc2)Oc2ccc(NS(=O)(=O)c3ccccc3)cc2C1=O | -4 | x | 0 | 3 | 82* | x

Bioassay records from PubChem.
